# Only some compounds are listed: those with a hit (about 16% of all), similar ones and a draw of the others.
# TDP1 cell CPT: qHTS for Inhibitors of human tyrosyl-DNA phosphodiesterase 1 (TDP1): qHTS in cells in presence of CPT; AID 686979, 2013; actives 12% (n = 420,000); chicken DT40 Tdp1-/-;hTDP1 cells + 20 nM CPT, ATP luminescence, 48 h; Potency, µM (series often up to 46.2 µM), inactives show at the top dose activity change, negative = growth inhibition, usual class: inhibitors; note: potency is the fitted concentration of half-maximal effect; % is set by controls: 0 for no effect and ±100 for the full control effect; nearly all actives have a fitted effect of over 55% in size
#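 Chicken DT40 Tdp1-/- cells complemented with human TDP1, 400 cells/well, exposed to compounds plus 20 nM camptothecin for at least 48 h at 37 C; viability read as ATP content by CellTiter-Glo luminescence.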
# miR-21 reporter: qHTS Assay for Modulators of miRNAs and/orActivators of miR-21 | AID 2288, 2010 | HeLa miR-21 FLuc reporter, luciferase, 48 h | Potency, µM (doses to about 38.3 µM), inactives show at the highest dose activity change, positive = activation, most hits filed as activators | 340,000 tested, under 10 active;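 note: % of control where 0% means no effect; miR-21 action dims this reporter so a rising signal means less miR-21 action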
#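 Using DMEM plus 10% FBS, HeLa miR-21-FLuc cells are incubated with test compounds (final up to about 40uM) for 48 hours; firefly luciferase signal is then imaged following reagent-mediated lysis.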
# uPA generation: qHTS for Inhibitors of Cell Surface uPA Generation; cell surface uPA generation assay, qHTS; Potency, µM (doses to about 38.3 µM), without a hit: at the highest dose activity change, negative = inhibition, most hits filed as inhibitors; actives 0.31% (n = 330,000); active = well fitted inhibition curve with a large enough effect; inconclusive = small, poorly fitted or top-dose-only effect; inactive = no such curve, though single readings can be large or run the other way; tested in mouse RAW 264.7 cells; note: potency is the fitted concentration of half-maximal effect; % is set by controls: 0 for no effect and ±100 for the full control effect; nearly all actives have a fitted effect of over 55% in size
# TDP1 inh: qHTS Assay for Inhibitors of Tyrosyl-DNA Phosphodiesterase (TDP1); Tyrosyl-DNA phosphodiesterase 1 (Homo sapiens), Q9NUW8; recombinant TDP1, AlphaScreen DNA substrate cleavage; Potency, µM (highest dose often 130 µM), inactives show at the highest dose activity change, negative = inhibition, most hits filed as inhibitors; actives 0.28% (n = 350,000); AID 485290, 2010; note: potency is the fitted concentration of half-maximal effect; % is set by controls: 0 for no effect and ±100 for the full control effect; nearly all actives have a fitted effect of over 40% in size
# Target sequence (Q9NUW8 whole entry, looked up): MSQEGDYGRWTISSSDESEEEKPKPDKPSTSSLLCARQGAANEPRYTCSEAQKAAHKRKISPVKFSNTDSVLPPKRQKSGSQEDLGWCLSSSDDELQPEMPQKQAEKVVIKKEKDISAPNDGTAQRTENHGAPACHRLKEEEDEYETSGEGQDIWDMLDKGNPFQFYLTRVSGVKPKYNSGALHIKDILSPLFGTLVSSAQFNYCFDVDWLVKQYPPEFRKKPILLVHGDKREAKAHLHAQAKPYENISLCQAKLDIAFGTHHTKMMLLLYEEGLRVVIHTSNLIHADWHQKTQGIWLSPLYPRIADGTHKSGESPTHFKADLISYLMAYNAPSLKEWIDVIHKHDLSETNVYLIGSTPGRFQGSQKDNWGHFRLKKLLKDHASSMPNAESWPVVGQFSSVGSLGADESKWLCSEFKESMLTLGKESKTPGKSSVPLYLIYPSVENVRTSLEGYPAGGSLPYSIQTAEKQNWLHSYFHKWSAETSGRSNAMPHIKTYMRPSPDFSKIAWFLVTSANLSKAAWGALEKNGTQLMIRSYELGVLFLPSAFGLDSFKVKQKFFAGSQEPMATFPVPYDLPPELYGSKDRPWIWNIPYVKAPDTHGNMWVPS
#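 Tdp1 1 nM final; 15 min RT w/ cpd; substrate 15 nM, 5 min; beads 10 ug/ml, 10 min; AlphaScreen read. Neg ctrl: no enzyme.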
# TDP1 cell noCPT: qHTS for Inhibitors of human tyrosyl-DNA phosphodiesterase 1 (TDP1): qHTS in cells in absence of CPT. DT40 Tdp1-/- hTDP1 cells, no CPT, ATP luminescence, 48 h. Potency, µM (series often up to 46.2 µM), for the others: at the top dose activity change, negative = growth inhibition, hits mostly inhibitors. actives 15% (n = 420,000). AID 686978, 2013; note: potency is the fitted concentration of half-maximal effect; % is set by controls: 0 for no effect and ±100 for the full control effect; nearly all actives have a fitted effect of over 55% in size
#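 Stably hTDP1-transfected Tdp1-null chicken DT40 cells were treated with library compounds minus camptothecin and grown for at least 48 hr at 37 °C, after which cellular ATP was quantified by luminescence.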
# * marks the source's active call; other numbers are inactive results; ? = inconclusive; / = no result shown; ! = repeats disagree; [ ] = dose if it differs, or a comment. Unless noted, calls come from the whole dose curve; as a rule, active = well fitted curve in the direction sought with a large enough effect; inconclusive = small, poorly fitted or top-dose-only effect, or another doubt; inactive = no such curve, though single readings can be large; an effect the other way counts as inactive or inconclusive.
SMILES,TDP1 cell CPT,miR-21 reporter,uPA generation,TDP1 inh,TDP1 cell noCPT
O=S(=O)(Nc1ccc(-c2ccc(N3CCCCCC3)nn2)cc1)c1ccc(C(F)(F)F)cc1,11.6µM*,-0.4%,/,-5.3%,?
Cc1ccc(C=Nc2ccccc2C(N)=O)cc1,2.82µM*,-8.5%,/,-0.7%,3.16µM*
Cc1nc2ccc(NC(=O)c3cc([N+](=O)[O-])cc([N+](=O)[O-])c3Cl)cc2s1,5.17µM*,-3.0%,-2.3%,1.9%,6.51µM*
CCCN1CNc2c(c(=O)[nH]c(=S)n2CCc2ccc(OC)cc2OC)C1,?,/,/,0.0%,12.6µM*
COc1ccc(CC(=O)NCCc2csc3nc(-c4ccccc4F)nn23)cc1,?,4.0%,/,6.5%,-20.4%
Cc1ccc(-c2nnc(Nc3ccc(F)cc3)c3ccccc23)cc1S(=O)(=O)NC(C)C,?,-3.5%,/,/,9.2µM*
CCOc1ccc(OCC)c(NC(=O)CN(c2ccc(C)cc2)S(=O)(=O)c2c(C)noc2C)c1,?,21.5%,4.3%,2.0%,23.1µM*
COc1ccc(O)cc1CN1CCN(c2ncc(Cc3ccccc3)cn2)CC1,23.1µM*,/,/,/,16.4µM*
Cc1cc(C(=O)COC(=O)c2ccc(O)cc2O)c(C)n1-c1ccc(OC(F)F)cc1,20.6µM*,/,?,-3.7%,7.31µM*
CC(C)c1ccc(NC(=S)Nc2ccc(OC(F)(F)F)cc2)cc1,18.4µM*,-11.1%,3.9%,7.7%,23.1µM*
CCCCOc1ccc(/C=C/C2=CC(C)(C)NC(=S)N2)cc1OCC,?,2.2%,-1.0%,10.5%,13µM*
COc1ccc(C(CC(=O)Nc2cccc(C)c2C)N2Cc3ccccc3C2=O)cc1 (stereo not drawn),13µM*,8.4%,/,0.0%,16.4µM*
COc1ccc(NC(=O)CN2CCc3ccccc3C2)cc1,-9.9%,/,-22.1%,/,?
CC(C)c1ccc(C(=O)NC(=S)NCc2cccnc2)cc1,?,-2.0%,-1.4%,8.0%,16.4µM*
OC1(c2cccnc2)CCN(Cc2ccc3c(c2)CN(Cc2ccc(Cl)cc2)CCO3)CC1,-14.1%[9.04 µM],/,/,/,-22.9%
Cc1ccc(OCc2ccc(C#N)cc2)c(C(=O)c2cc(C#N)c(=O)n(C3CC3)c2)c1,-13.0%,-2.4%,0.6%,8.2%,-14.4%
CN(C)S(=O)(=O)c1cccc(NC(=O)COC(=O)CCSc2ccc(Cl)cc2)c1,17.8%,-6.4%,-1.1%,4.2%,-15.5%
COc1ccc(C(O)c2nc3ccccc3n2C(C)C)cc1 (stereo not drawn),23.1µM*,19.1%,-10.8%,3.8%,16.4µM*
COc1ccc(CNC(=O)c2cc(-c3cccs3)nc3ccccc23)c(OC)c1,2.59µM*,16.9%,/,-1.8%,?
COc1ccccc1NC(=O)CN1CCN(C2c3ccccc3-c3ccccc32)CC1,18.4µM*,-4.1%,6.7%,7.5%,20.6µM*
Cc1ccc(-c2n[nH]c(=O)c3ccccc23)cc1S(=O)(=O)Nc1ccccc1,?,16.4%,-3.4%,0.0%,23.1µM*
CC[C@@]1(O)C(=O)OCc2c1cc1n(c2=O)Cc2cc3c(CN(C)C)c(O)ccc3nc2-1,0.146µM*,/,-93.8%,-13.0%[56.1 µM],0.184µM*
CNC(=O)CC1C(=O)N(c2ccc(F)cc2)C(=S)N1NC(=O)c1ccc(Cl)cc1 (stereo not drawn),2.5%,-34.6%,0.0%,/,-17.6%
Cn1c(N)c(S(=O)(=O)N2CCN(c3ccccc3)CC2)c(=O)n(C)c1=O,-13.5%,-0.3%,3.5%,-2.6%,-8.9%
COc1ccc(NC(=O)C2(C)Cc3c(-c4cccc(C(N)=O)c4)ccnc3O2)cn1 (stereo not drawn),3.66µM*,/,/,/,2.31µM*
SMILES,TDP1 cell CPT,miR-21 reporter,uPA generation,TDP1 inh,TDP1 cell noCPT
CCOc1ccc(CN2C(=O)c3ccccc3Sc3ccc(C(=O)NCCc4ccccc4)cc32)cc1,-28.3%,4.7%,/,0.0%,?
CCOC(=O)CC1Sc2ccccc2NC1=O (stereo not drawn),-18.0%,-5.0%,/,3.8%,-4.8%
CCc1ccc(C2CC(=O)Nc3c2c(C)nn3-c2nc(C)cc(C)n2)cc1 (stereo not drawn),20.6µM*,20.0%,/,0.5%,20.6µM*
COc1cc(CC(=O)Nc2ccc3nc(C)sc3c2)cc(OC)c1OC,-21.0%,-11.1%,-0.1%,-2.7%,?
CC(C)c1ccc(NC(=O)C2(C)Cc3c(-c4ccccc4)ccnc3O2)cc1 (stereo not drawn),18.4µM*,/,/,/,?
CC(C)C[C@H](NC(=O)[C@@H](Cc1c[nH]c2ccccc12)NC(=O)[C@H](Cc1ccc(O)cc1)NC(=O)[C@H](CO)NC(=O)[C@H](Cc1c[nH]c2ccccc12)NC(=O)[C@H](Cc1cnc[nH]1)NC(=O)[C@@H]1CCC(=O)N1)C(=O)N[C@@H](CCCN=C(N)N)C(=O)N1CCC[C@@H]1C(=O)NCC(N)=O,8.9%,/,/,/,-14.9%
Cc1ccc(C2=NOC(C)(c3nnc(-c4ccc(F)cc4)o3)C2)cc1 (stereo not drawn),3.7%,-4.7%,-9.7%,-3.5%,-5.1%
CC(C)c1ccc(NC(=O)Nc2cnccn2)cc1,11.6µM*,-21.8%,-17.8%,0.7%,7.31µM*
O=C(NC1CCCCC1)C(c1ccncc1)N(Cc1ccccc1)C(=O)c1ccc(-c2ccccc2)[nH]1 (stereo not drawn),16.4µM*,14.7%,-14.1%,9.3%,?
CCOc1ccc(CC(=O)OCN2C(=O)c3ccccc3C2=O)cc1,10.7%,0.4%,-1.5%,-5.8%,-9.9%
COc1ccccc1OCCNC(=O)C1CC(=O)N(c2ccc3c(c2)OCCO3)C1 (stereo not drawn),-6.5%,/,-0.2%,/,3.8%
COCCn1c(SCc2ccc(C(=O)OC)o2)nc2ccccc2c1=O,?,-3.0%,-1.4%,4.1%,20.6µM*
O=C(COC(=O)CCNS(=O)(=O)c1ccccc1)NC1CC1,3.0%,/,-1.1%,1.9%,1.2%
COC(=O)C1C(C(=O)OC)C1(c1ccccc1)c1ccccc1 (stereo not drawn),-8.9%,3.3%,-3.9%,/,-22.0%
Cc1ccccc1Nc1c(-c2cc(Br)ccc2F)nc2ccccn12,-24.8%,-1.7%,/,-1.8%,-26.6%
Cc1cccc(C(=O)N2CCCC(CCC(=O)N3CCN(c4ccccn4)CC3)C2)c1 (stereo not drawn),?,8.0%,1.9%,7.5%,?
CSc1ccc(C2C(C#N)=C(N)Oc3cc4c(cc32)OCO4)cc1 (stereo not drawn),20.6µM*,21.7%,?,5.1%,?
CCCCN(C(=O)c1[nH]c(C)c(C(C)=O)c1C)c1c(N)n(CCCC)c(=O)[nH]c1=O,16.2%,/,2.2%,/,0.7%
COCCn1c(SCc2cccc(F)c2)nc2cc(C(=O)OC)ccc2c1=O,20.6µM*,0.2%,5.0%,/,?
CCOC(=O)c1c(CC(C)C)csc1NC(=O)COC(=O)C1=NNC(=O)CC1,-25.4%,/,-12.1%,-12.7%,-29.4%
COc1ccccc1C(=O)N/C(=C/c1cccc([N+](=O)[O-])c1)C(=O)Nc1cccc(C(=O)O)c1,20.6µM*,1.0%,1.2%,2.6%,?
Nc1nonc1C(=O)NCCNCc1ccccc1OCc1ccccc1F,?,3.2%,-6.1%,7.4%,20.6µM*
O=C(CCn1c(=O)[nH]c2ccccc2c1=O)N1CC=C(c2ccccc2)CC1,-25.0%,-0.2%,6.0%,5.4%,?
